The campaign covered roughly 5,500 compounds. About 2,000 (36%) were called active. Not shown: some 18% with an inconclusive outcome. No stated cut-off is given here; in the data, active means normalized growth mostly below about 0.91 (no sharp cut-off); inconclusive means no clear call, values can overlap the other calls; inactive means mostly above about 0.92. Some of the results follow.
Experiment: chemical genetic growth profiling, strain panel (AID 1159580);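 further: tested at 20 µM; growth read once vehicle control cultures reached saturation at 30 °C; 1 = growth at the plate median or of vehicle wells; lower values mean less growth of the strain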
Details: S. cerevisiae deletion strains, growth OD

Measured: normalized growth

COC(=O)[C@H](Cc1ccccc1)NC(=O)/C(=C1\OC(=O)C(c2ccccc2)=C1O)c1ccccc1
inactive: locus YHR030C, strain SLT2, hits give low values 1.05 | locus YHR079C, strain IRE1, hits give low values 1.06 | locus YJL095W, strain BCK1, hits give low values 0.998 | locus YJR066W, strain TOR1, hits give low values 0.992 | locus YLR113W, strain HOG1, hits give low values 0.961 | locus YNL183C, strain NPR1, hits give low values 0.98 | locus YOR231W, strain MKK1, hits give low values 1.04 | locus YPL256C, strain CLN2, hits give low values 1.05
